In PubChem BioAssay (NCI):
The panel holds about 83,000 compounds, 20% with a hit somewhere; the sample as a whole holds those more often.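 Treatment: one concentration, 48 hours, 96-well format. Scoring: percent growth, with anything below 10 considered active.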 Active and inactive are the calls of the source.

Experiments:
Experiment in all cases: NCI-60 one-dose screen, 48 h (100 = growth as untreated, 0 = no growth, -100 = all killed)
Conditions in all cases: 10 µM unless noted
SR leukemia = system: SR leukemia
RPMI-8226 leukemia = system: RPMI-8226 leukemia
OVCAR-8 ovarian = system: OVCAR-8 ovarian
OVCAR-5 ovarian = system: OVCAR-5 ovarian
OVCAR-4 ovarian = system: OVCAR-4 ovarian
SK-OV-3 ovarian = system: SK-OV-3 ovarian
IGROV1 ovarian = system: IGROV1 ovarian
OVCAR-3 ovarian = system: OVCAR-3 ovarian
HS 578T breast = system: HS 578T breast
NCI/ADR-RES ovarian = system: NCI/ADR-RES ovarian

Measured: growth

c1ccc2[nH]c(-c3ccc(OCCCCCOc4ccc(-c5nc6ccccc6[nH]5)cc4)cc3)nc2c1
active: SR leukemia -22.3% | RPMI-8226 leukemia -79.4% | OVCAR-8 ovarian -45.6% | OVCAR-4 ovarian -60.5% | HS 578T breast 4.31% | NCI/ADR-RES ovarian -0.189%
inactive: OVCAR-5 ovarian 16.1% | SK-OV-3 ovarian 207% | IGROV1 ovarian 38.3% | OVCAR-3 ovarian 20.4%

N=C(N)N=Nc1ccc(NN=C(N)N)cc1
inactive: SR leukemia 108% | RPMI-8226 leukemia 95.8% | OVCAR-8 ovarian 94.4% | OVCAR-5 ovarian 78.7% | OVCAR-4 ovarian 100% | SK-OV-3 ovarian 24% | IGROV1 ovarian 99.8% | OVCAR-3 ovarian 108% | NCI/ADR-RES ovarian 110%

CC(C)(C)C(=O)OCOP(=O)(OCOC(=O)C(C)(C)C)C1CC(O)N(O)C1=O (stereo not drawn)
inactive: OVCAR-8 ovarian 13.7% | OVCAR-5 ovarian 73.8% | OVCAR-4 ovarian 74.4% | SK-OV-3 ovarian 52.5% | OVCAR-3 ovarian 53.6% | NCI/ADR-RES ovarian 44.6%
active: SR leukemia 8.3% | RPMI-8226 leukemia 9.24% | IGROV1 ovarian 3.72% | HS 578T breast -4.97%

CCCCCCCCCCCCCCCCCCOP(=O)(O)O
inactive: SR leukemia 103% | RPMI-8226 leukemia 100% | OVCAR-8 ovarian 97.5% | OVCAR-5 ovarian 103% | OVCAR-4 ovarian 117% | SK-OV-3 ovarian 109% | IGROV1 ovarian 110% | OVCAR-3 ovarian 113% | NCI/ADR-RES ovarian 108%

COC(=O)C(C(=O)OC)C(Br)C(Br)C(Br)c1ccccc1 (stereo not drawn)
inactive: RPMI-8226 leukemia 80.5% | OVCAR-8 ovarian 91.8% | OVCAR-5 ovarian 120% | OVCAR-4 ovarian 90.1% | SK-OV-3 ovarian 109% | IGROV1 ovarian 107% | OVCAR-3 ovarian 92.6% | NCI/ADR-RES ovarian 111%
active: SR leukemia -10%

COc1cccc2c1nc1cccc(OC)c1[n+]2[O-]
active: SR leukemia -0.211% | IGROV1 ovarian -73.4%
inactive: RPMI-8226 leukemia 51.1% | OVCAR-8 ovarian 41.7% | OVCAR-5 ovarian 23.3% | OVCAR-4 ovarian 69.7% | SK-OV-3 ovarian 29% | OVCAR-3 ovarian 101% | HS 578T breast 80% | NCI/ADR-RES ovarian 37.4%

CCOC(=O)/C(C#N)=C(/CC)OCC
inactive: SR leukemia 85.6% | RPMI-8226 leukemia 103% | OVCAR-8 ovarian 98.8% | OVCAR-5 ovarian 106% | OVCAR-4 ovarian 106% | SK-OV-3 ovarian 105% | IGROV1 ovarian 105% | OVCAR-3 ovarian 104% | HS 578T breast 115% | NCI/ADR-RES ovarian 112%

O=C1C(=O)c2ccccc2C(O)=C1CCCc1ccc(Oc2ccccc2)cc1
inactive: SR leukemia 94.5% | RPMI-8226 leukemia 22.3% | OVCAR-8 ovarian 72.7% | OVCAR-5 ovarian 110% | OVCAR-4 ovarian 59.6% | SK-OV-3 ovarian 74.7% | IGROV1 ovarian 34.7% | OVCAR-3 ovarian 49.4% | HS 578T breast 95.7% | NCI/ADR-RES ovarian 91.6%

Cc1ccc(S(=O)(=O)N/N=C2\CC3CCC2C3)cc1 (stereo not drawn)
inactive: SR leukemia 103% | RPMI-8226 leukemia 104% | OVCAR-8 ovarian 102% | OVCAR-5 ovarian 98.9% | OVCAR-4 ovarian 115% | SK-OV-3 ovarian 93.9% | IGROV1 ovarian 101% | OVCAR-3 ovarian 113% | HS 578T breast 115% | NCI/ADR-RES ovarian 119%

O=C1Nc2ccccc2/C1=C/c1cn(CC(O)Cn2cc(/C=C3\C(=O)Nc4ccccc43)c3ccccc32)c2ccccc12 (stereo not drawn)
inactive: NCI/ADR-RES ovarian 31.8%
active: SR leukemia -2.94% | RPMI-8226 leukemia -41.7% | OVCAR-8 ovarian 1.35% | OVCAR-5 ovarian -34.2% | OVCAR-4 ovarian -51.7% | SK-OV-3 ovarian -38.2% | IGROV1 ovarian -67.4% | OVCAR-3 ovarian -85.1% | HS 578T breast -22.3%

C=CCNCCC#N
inactive: SR leukemia 89.7% | RPMI-8226 leukemia 101% | OVCAR-8 ovarian 96.8% | OVCAR-5 ovarian 108% | OVCAR-4 ovarian 106% | SK-OV-3 ovarian 103% | IGROV1 ovarian 108% | OVCAR-3 ovarian 114% | NCI/ADR-RES ovarian 117%

CCCCCCCCCCCCCCCCC(=O)O.CCCCCCCCCCCCCCCCCC(=O)O.CCCCCCCCCCCCCCCCCC(=O)O.CCCCCCCCCCCCCCCCCC(=O)O.CCCCCCCCCCCCCCCCCC(=O)O.CO[CH-]OC12COC1CC(O)C1(C)C(O)C(OC(C)O)C3=C(C)C(OC(=O)C(O)C([NH-])c4ccccc4)CC(O)(C(OC(=O)c4ccccc4)C21)C3(C)C.[Cu+].[Zn].[Zn].[Zn].[Zn].[Zn] (stereo not drawn)
inactive: SR leukemia 37.4% | RPMI-8226 leukemia 22.4% | OVCAR-8 ovarian 45.4% | OVCAR-5 ovarian 24.9% | OVCAR-4 ovarian 40.1% | SK-OV-3 ovarian 39.4% | IGROV1 ovarian 33.4% | HS 578T breast 10.5% | NCI/ADR-RES ovarian 42.4%

CC1(C)N=C(N)N=C(N)N1c1cccc(CCCCOc2ccccc2)c1
inactive: SR leukemia 31.6% | OVCAR-8 ovarian 19.9% | OVCAR-5 ovarian 29.6% | OVCAR-4 ovarian 61% | SK-OV-3 ovarian 41.8% | IGROV1 ovarian 26.6% | OVCAR-3 ovarian 26.5% | NCI/ADR-RES ovarian 107%
active: RPMI-8226 leukemia 8.3%

CCCCN(CCCC)CCCNc1c2c(nc3ccc(Cl)cc13)CCCC2
inactive: SR leukemia 75.8% | RPMI-8226 leukemia 102% | OVCAR-8 ovarian 102% | OVCAR-5 ovarian 84% | OVCAR-4 ovarian 84.7% | IGROV1 ovarian 79.5% | OVCAR-3 ovarian 88.9% | HS 578T breast 104% | NCI/ADR-RES ovarian 94.4%
